Bioassay records (PubChem)
Compounds with a hit are over-represented: about 1.3% of the library has one in this group of screens.
TbPYK inhibitor = blocks Trypanosoma brucei pyruvate kinase; Q57TT1; TbPYK enzyme, Kinase-Glo Plus ATP luminescence, 45 min; Potency, µM (highest dose often 76.8 µM), for the others: top-dose activity, negative = inhibition, actives largely listed as inhibitors; 410,000 tested, 0.12% active; AID 624173; also: nearly all actives have a fitted effect of over 50% in size
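Assay buffer: 50 mM TEA pH 7.2, 100 mM KCl, 10 mM MgCl2, 0.05% BSA, 0.01% Tween-20. Pyruvate kinase from T. brucei plus substrate met compound, then ADP (130 uM final). Luminescence was read post 45 min RT.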
AMA1-RON2 inh = inhibitors of Plasmodium falciparum AMA1-RON2 interaction. AlphaScreen AMA1-biotinylated RON2 peptide binding. Potency, µM (top dose mostly 58.2 µM), without a hit: at the top dose activity change, negative = inhibition, most hits filed as inhibitors. 360,000 tested, 0.2% active. AID 720542;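 also: 0% = vehicle wells and -100% = peptide control; nearly all actives have a fitted effect of over 45% in size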
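AMA1 (3D7) with his tag at 25 nM final met compounds first, then biotinylated RON2 peptide at 25 nM; detection used donor plus acceptor beads, 10 µg/mL apiece, read by AlphaScreen after 30 min at room temperature.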
RE007 growth inh = less growth of the S. pombe RE007 Vpr strain; S. pombe RE007 Vpr strain, BacTiter-Glo ATP luminescence, 24 h; Potency, µM (titrated, usually from 92.2 µM), for the others: at the top dose activity change, negative = less growth, most hits filed as inhibitors; 360,000 tested, 0.21% active; AID 651644; active = well fitted falling curve with a large enough effect; inconclusive = small, poorly fitted or top-dose-only effect; inactive = no such curve, though single readings can be large or run the other way; also: nearly all actives have a fitted effect of over 50% in size
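Fission yeast strain RE007, carrying one chromosomally integrated HIV-1 vpr copy, was seeded at OD 0.01 in PMG+AL medium with 23 nL pinned compound. After 24 h at 30 °C and 99% humidity, viability was read by BacTiter-Glo luminescence.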
LmPK inhibitor = blocks Leishmania mexicana pyruvate kinase activity; 290,000 tested, 0.37% active; AID 1721; Q27686; Potency, µM (highest dose often 57.5 µM), for inactives: at the top dose activity change, negative = inhibition, most hits filed as inhibitors; purified LmPK, Kinase-Glo ATP luminescence, 1 h
Target sequence (Q27686 whole entry, looked up): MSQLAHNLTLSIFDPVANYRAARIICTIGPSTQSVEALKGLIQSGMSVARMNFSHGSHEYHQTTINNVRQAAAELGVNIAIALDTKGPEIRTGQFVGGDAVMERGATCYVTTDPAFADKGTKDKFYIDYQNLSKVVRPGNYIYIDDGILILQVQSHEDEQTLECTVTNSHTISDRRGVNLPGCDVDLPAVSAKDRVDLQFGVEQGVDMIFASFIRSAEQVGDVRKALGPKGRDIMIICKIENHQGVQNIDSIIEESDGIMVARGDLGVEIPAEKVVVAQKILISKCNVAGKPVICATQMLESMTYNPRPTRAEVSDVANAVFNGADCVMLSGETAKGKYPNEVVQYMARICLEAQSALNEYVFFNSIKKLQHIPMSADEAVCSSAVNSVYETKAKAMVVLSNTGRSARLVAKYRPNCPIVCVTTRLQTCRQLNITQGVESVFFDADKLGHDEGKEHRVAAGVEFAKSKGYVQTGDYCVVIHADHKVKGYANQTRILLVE
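Pyruvate kinase activity monitored as ATP production (luciferase luminescence). Conditions: 0.1 nM enzyme, 0.5 mM PEP, 0.1 mM ADP, 1 h, RT; normalized against uninhibited and no-enzyme wells.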
VACV Venus inh = vaccinia inhibition (Venus reporter); 330,000 tested, 0.46% active; Vaccinia virus Venus reporter expression, fluorescence; Potency, µM (highest dose often 36.5 µM), without a hit: at the top dose activity change, negative = inhibition, actives largely listed as inhibitors; AID 720580; calls by dose curve; tested in A549 cells; also: nearly all actives have a fitted effect of over 30% in size
VACV mCherry inh = vaccinia inhibition (mCherry reporter). Vaccinia virus mCherry reporter infection, fluorescence. Potency, µM (top dose mostly 36.5 µM), inactives show at the highest dose activity change, negative = inhibition, hits mostly inhibitors. 310,000 tested, 0.63% active. AID 720579; calls by dose curve; tested in A549 cells; also: nearly all actives have a fitted effect of over 35% in size
* = called active by the depositor; [ ] = another dose, or the depositor's remark. Unless noted, calls follow the shape of the dose curve; as a rule, active = well fitted curve in the direction sought with a large enough effect; inconclusive = small, poorly fitted or top-dose-only effect, or another doubt; inactive = no such curve, though single readings can be large; an effect the other way counts as inactive or inconclusive. Unless noted, % is scaled to controls: 0 for no effect and ±100 for the full control effect; potency is read from the fitted curve at half-maximal effect.

COc1ccc2nc(-c3ccccn3)[nH]c2c1 was read as TbPYK inhibitor -19%, AMA1-RON2 inh 58%, RE007 growth inh -9% and LmPK inhibitor inconclusive.
CN(C)CCOC1=Cc2ccccc2Sc2ccc(Cl)cc21 was read as TbPYK inhibitor -4%.
COc1ccc(C(=O)CCN2CCN(c3ccccc3OC)CC2)cc1 was read as TbPYK inhibitor -2%, AMA1-RON2 inh -13%, RE007 growth inh inconclusive, LmPK inhibitor -5%, VACV Venus inh -6% and VACV mCherry inh -22%.
CC(=O)/C=C/c1ccccc1 was read as TbPYK inhibitor 0%, AMA1-RON2 inh 8%, RE007 growth inh -8%, VACV Venus inh -5% and VACV mCherry inh inactive.
CN(C)c1ccc(NC(=O)CSc2nnc(-c3ccco3)c(-c3ccco3)n2)cc1 was read as TbPYK inhibitor -12%, AMA1-RON2 inh 18µM*, RE007 growth inh -3%, LmPK inhibitor 0%, VACV Venus inh -17% and VACV mCherry inh -16%.
Screening Cc1cc(C(=O)Nc2cccc(-c3nc(CNC(=O)c4ccccc4C(F)(F)F)c(C)o3)c2)c(C)o1 returned VACV Venus inh 7% and VACV mCherry inh 2%.
For CCOc1ccc2[nH]c3c(N4CCN(C(=O)c5ccco5)CC4)ncnc3c2c1 the results were TbPYK inhibitor 9%, AMA1-RON2 inh -4%, RE007 growth inh -13%, LmPK inhibitor 1%, VACV Venus inh -24% and VACV mCherry inh 13µM*.
CCOC(=O)c1[nH]c2cc(OC)c(OC)cc2c1N was read as TbPYK inhibitor -17%, AMA1-RON2 inh 8%, RE007 growth inh -11% and LmPK inhibitor 7%.
Screening CN(C)Cc1nc2ccccc2c(=O)n1Cc1nc(-c2cccc([N+](=O)[O-])c2)cs1 returned TbPYK inhibitor -8%, AMA1-RON2 inh -4%, RE007 growth inh 12%, LmPK inhibitor 14%, VACV Venus inh -15% and VACV mCherry inh -11%.
For O=S(=O)(O)c1cc(O)c2ccc(Nc3ccccc3)cc2c1 the results were TbPYK inhibitor -10%, AMA1-RON2 inh -23%, RE007 growth inh 22%, VACV Venus inh -5% and VACV mCherry inh inconclusive.
`Cc1cc(C)nc(-n2ncc3c2CC(c2ccccc2)CC3=O)n1` (centres undefined) gave TbPYK inhibitor 0%, AMA1-RON2 inh 2%, RE007 growth inh 7%, LmPK inhibitor 1%, VACV Venus inh 4% and VACV mCherry inh -4%.
For CCN(CC)CCNCC1C(=O)O[C@@H]2C[C@@]3(C)CCC[C@H](C)C3=C[C@H]12 (some centres undefined) the results were TbPYK inhibitor -6%, AMA1-RON2 inh 1%, RE007 growth inh -29%, LmPK inhibitor 0%, VACV Venus inh 10µM* and VACV mCherry inh 4.5µM*.
`COc1ccccc1Nc1ccc2c(O)cc(S(=O)(=O)O)cc2c1` gave TbPYK inhibitor inconclusive, AMA1-RON2 inh 20µM*, RE007 growth inh -3%, VACV Venus inh -19% and VACV mCherry inh -24%.
O=[N+]([O-])c1ccc(NC(=S)NCCc2ccc(Cl)cc2)cc1 was read as TbPYK inhibitor -6%, AMA1-RON2 inh 3%, RE007 growth inh inconclusive, LmPK inhibitor -1%, VACV Venus inh 11µM* and VACV mCherry inh inconclusive.
For O=C(/C=C/c1ccc([N+](=O)[O-])cc1)c1cccnc1 the results were TbPYK inhibitor -20%, AMA1-RON2 inh -15%, RE007 growth inh 16µM*, LmPK inhibitor -3%, VACV Venus inh -15% and VACV mCherry inh inactive.
For N/C(=N\OC(=O)/C=C/c1ccccc1)c1ccccc1 the results were TbPYK inhibitor -5%, AMA1-RON2 inh 0%, RE007 growth inh -10%, LmPK inhibitor 14µM*, VACV Venus inh -3% and VACV mCherry inh -10%.
O=C1c2ccccc2-c2nnc(-c3ccc(F)cc3)cc21 was read as TbPYK inhibitor inconclusive, AMA1-RON2 inh -15%, RE007 growth inh -23%, LmPK inhibitor 5µM*, VACV Venus inh -3% and VACV mCherry inh -7%.
